Data reported in PubChem BioAssay (Tox21).
Values joined by “and” are separate entries in the source; they are usually repeats but may differ in a detail not shown here. Equal values may be shown once. Some compounds were tested as several samples or in several runs, with calls that do not always agree. Active and inactive are the calls of the source. Entries that show only a call come without a potency. Unless noted, the call rests on the fitted dose curve; in most records, active means well fitted curve in the direction sought with a large enough effect in the repeat runs; inconclusive means weak or mixed curves; inactive means no such curve, though single readings can be large; an effect the other way counts as inactive or inconclusive.

Assays:
[1] = qHTS assay to identify small molecule antagonists of the glucocorticoid receptor (GR) signaling pathway - cell viability counter screen (AID 720693); further: nearly all actives have a fitted effect of over 55% in size
[2] = qHTS assay for identifying genotoxic compounds that show differential cytotoxicity against isogenic chicken DT40 cell lines with known DNA damage response pathways - Rev3 mutant cell line (AID 743014); further: nearly all actives have a fitted effect of over 55% in size; further: potency means the concentration at half of the fitted maximal effect
[3] = qHTS assay for identifying genotoxic compounds that show differential cytotoxicity against isogenic chicken DT40 cell lines with known DNA damage response pathways - Rad54/Ku70 mutant cell line (AID 743015); further: nearly all actives have a fitted effect of over 60% in size; further: potency means the concentration at half of the fitted maximal effect
[4] = qHTS assay to identify small molecule antagonists of the androgen receptor (AR) signaling pathway - cell viability counter screen (AID 743033; further: nearly all actives have a fitted effect of over 45% in size; further: potency means the concentration at half of the fitted maximal effect)
[5] = qHTS assay to identify small molecule antagonists of the androgen receptor (AR) signaling pathway using the MDA cell line - cell viability counter screen (AID 743041; further: nearly all actives have a fitted effect of over 45% in size; further: potency means the concentration at half of the fitted maximal effect)
Procedure, shortened: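 In this qHTS counter assay, fluorescence intensity after CellTiter-Fluor addition indicated viability of MDA-kb2 AR-luc cells given compounds and R1881 for 16 h at 37C.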

[6] = system: thyroid hormone receptor (rat, GH3 cells); assay: qHTS assay to identify small molecule agonists of the thyroid receptor (TR) signaling pathway (AID 743066; calls by dose curve)
[7] = qHTS assay to identify small molecule antagonists of the estrogen receptor alpha (ER-alpha) signaling pathway - cell viability counter screen (AID 743074; calls by dose curve;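 further: HEK293 cells carrying ER-alpha-UAS-bla reporter stimulated with 17beta-estradiol; nearly all actives have a fitted effect of over 45% in size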; further: potency means the concentration at half of the fitted maximal effect)
Aromatase (Homo sapiens) = Aromatase (Homo sapiens) (UniProt P11511); assay: qHTS assay to identify aromatase inhibitors (AID 743083); further: nearly all actives have a fitted effect of over 55% in size; further: potency means the concentration at half of the fitted maximal effect
Chain of Aromatase (Homo sapiens) (P11511 whole entry, looked up): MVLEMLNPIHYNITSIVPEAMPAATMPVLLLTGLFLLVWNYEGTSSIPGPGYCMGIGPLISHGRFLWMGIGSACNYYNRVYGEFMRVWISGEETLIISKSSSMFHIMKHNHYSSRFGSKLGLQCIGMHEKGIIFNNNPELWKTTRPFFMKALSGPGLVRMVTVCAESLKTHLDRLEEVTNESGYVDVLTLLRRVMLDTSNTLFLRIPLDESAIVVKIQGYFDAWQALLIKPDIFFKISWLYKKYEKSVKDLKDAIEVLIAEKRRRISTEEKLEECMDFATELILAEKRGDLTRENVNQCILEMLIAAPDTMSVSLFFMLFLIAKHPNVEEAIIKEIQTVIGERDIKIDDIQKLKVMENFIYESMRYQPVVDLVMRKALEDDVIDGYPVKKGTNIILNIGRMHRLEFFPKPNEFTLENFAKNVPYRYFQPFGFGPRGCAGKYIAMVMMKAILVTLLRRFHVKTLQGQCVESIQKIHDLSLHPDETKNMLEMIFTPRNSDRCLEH

[8] = qHTS assay to identify small molecule antagonists of the thyroid receptor (TR) signaling pathway - cell viability counter screen (AID 743064); further: nearly all actives have a fitted effect of over 50% in size; further: potency means the concentration at half of the fitted maximal effect
Procedure, shortened: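 GH3.TRE-Luc rat pituitary cells carrying a TRE-luciferase reporter were treated with compound plus 1 nM T3 (final) for 23.5 h at 37 °C. Viability was then read in the same wells by CellTiter-Fluor fluorescence after a further 30 min.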

[9] = qHTS assay to identify small molecule antagonists of the thyroid receptor (TR) signaling pathway (AID 743065); further: nearly all actives have a fitted effect of over 55% in size; further: potency means the concentration at half of the fitted maximal effect
Procedure, shortened: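 GH3.TRE-Luc rat pituitary cells carrying two TR response elements driving luciferase were plated for 4 h, given compound plus 1 nM T3 (final), and incubated 23.5 h at 37 C. ONE-Glo luminescence measured reporter inhibition; CellTiter-Fluor fluorescence tracked cytotoxicity.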

[10] = target: Estrogen receptor (Homo sapiens) (UniProt P03372); assay: qHTS assay to identify small molecule antagonists of the estrogen receptor alpha (ER-alpha) signaling pathway (AID 743069; active means well fitted curve in the direction sought with a large enough effect in the signal ratio in the repeat runs, not every such curve was filed as active; inconclusive means weak or mixed curves, or effect the other way; inactive means no such curve, though single readings can be large or run the other way; the % refers to the signal ratio; further: potency means the concentration at half of the fitted maximal effect)
Chain of Estrogen receptor (Homo sapiens) (P03372 whole entry, looked up): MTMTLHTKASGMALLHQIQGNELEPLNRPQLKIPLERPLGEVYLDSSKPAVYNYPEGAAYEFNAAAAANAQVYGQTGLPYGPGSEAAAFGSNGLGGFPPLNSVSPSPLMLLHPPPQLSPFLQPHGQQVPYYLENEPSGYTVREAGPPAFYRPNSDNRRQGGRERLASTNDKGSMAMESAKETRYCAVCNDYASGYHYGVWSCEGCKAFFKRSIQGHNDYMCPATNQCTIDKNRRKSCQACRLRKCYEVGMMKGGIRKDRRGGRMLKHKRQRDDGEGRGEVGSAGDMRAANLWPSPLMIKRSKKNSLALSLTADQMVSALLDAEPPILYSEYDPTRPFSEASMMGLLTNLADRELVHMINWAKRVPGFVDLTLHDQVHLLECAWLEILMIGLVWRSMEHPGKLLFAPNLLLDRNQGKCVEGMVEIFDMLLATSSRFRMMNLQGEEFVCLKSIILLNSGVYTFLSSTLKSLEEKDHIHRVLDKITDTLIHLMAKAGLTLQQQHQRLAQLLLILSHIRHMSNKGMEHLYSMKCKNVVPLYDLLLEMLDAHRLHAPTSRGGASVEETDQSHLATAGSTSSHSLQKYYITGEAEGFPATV
Procedure, shortened: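 A 17beta-estradiol challenge was applied right after compound transfer to ER-alpha-UAS-bla HEK293 cells previously kept in charcoal-stripped serum. Plates stood 18 hr at 37C and 5% CO2; fluorescence was read following 2 hr FRET substrate loading at room temperature.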

[11] = target: Estrogen receptor (Homo sapiens) (UniProt P03372); assay: qHTS assay to identify small molecule agonists of the estrogen receptor alpha (ER-alpha) signaling pathway (AID 743075; calls by dose curve; further: potency means the concentration at half of the fitted maximal effect)
[12] = target: Estrogen receptor (Homo sapiens) (UniProt P03372); assay: qHTS assay to identify small molecule agonists of the estrogen receptor alpha (ER-alpha) signaling pathway using the BG1 cell line (AID 743079); further: nearly all actives have a fitted effect of over 20% in size; further: potency means the concentration at half of the fitted maximal effect
[13] = qHTS assay to identify small molecule antagonists of the estrogen receptor alpha (ER-alpha) signaling pathway using the BG1 cell line - cell viability counter screen (AID 743081);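 further: compound given together with 17beta-estradiol as the ER stimulus; nearly all actives have a fitted effect of over 45% in size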; further: potency means the concentration at half of the fitted maximal effect
[14] = qHTS assay for identifying genotoxic compounds that show differential cytotoxicity against isogenic chicken DT40 cell lines with known DNA damage response pathways - wild type cell line (AID 743012); further: nearly all actives have a fitted effect of over 60% in size; further: potency means the concentration at half of the fitted maximal effect
Procedure, shortened: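 CellTiter-Glo luminescence readout of viability in wild type DT40 cells after 40 h compound exposure at 37 C/5% CO2; 300 cells/well; reagent incubated 30 min at room temperature before reading.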

[15] = target: Androgen receptor (Homo sapiens) (UniProt P10275); assay: qHTS assay to identify small molecule antagonists of the androgen receptor (AR) signaling pathway (AID 743035; active means well fitted inhibition curve with a large enough effect in the signal ratio in the repeat runs, not every such curve was filed as active; inconclusive means weak or mixed curves, or effect the other way; inactive means no such curve, though single readings can be large or run the other way; the % refers to the signal ratio; further: potency means the concentration at half of the fitted maximal effect)
Chain of Androgen receptor (Homo sapiens) (P10275 whole entry, looked up): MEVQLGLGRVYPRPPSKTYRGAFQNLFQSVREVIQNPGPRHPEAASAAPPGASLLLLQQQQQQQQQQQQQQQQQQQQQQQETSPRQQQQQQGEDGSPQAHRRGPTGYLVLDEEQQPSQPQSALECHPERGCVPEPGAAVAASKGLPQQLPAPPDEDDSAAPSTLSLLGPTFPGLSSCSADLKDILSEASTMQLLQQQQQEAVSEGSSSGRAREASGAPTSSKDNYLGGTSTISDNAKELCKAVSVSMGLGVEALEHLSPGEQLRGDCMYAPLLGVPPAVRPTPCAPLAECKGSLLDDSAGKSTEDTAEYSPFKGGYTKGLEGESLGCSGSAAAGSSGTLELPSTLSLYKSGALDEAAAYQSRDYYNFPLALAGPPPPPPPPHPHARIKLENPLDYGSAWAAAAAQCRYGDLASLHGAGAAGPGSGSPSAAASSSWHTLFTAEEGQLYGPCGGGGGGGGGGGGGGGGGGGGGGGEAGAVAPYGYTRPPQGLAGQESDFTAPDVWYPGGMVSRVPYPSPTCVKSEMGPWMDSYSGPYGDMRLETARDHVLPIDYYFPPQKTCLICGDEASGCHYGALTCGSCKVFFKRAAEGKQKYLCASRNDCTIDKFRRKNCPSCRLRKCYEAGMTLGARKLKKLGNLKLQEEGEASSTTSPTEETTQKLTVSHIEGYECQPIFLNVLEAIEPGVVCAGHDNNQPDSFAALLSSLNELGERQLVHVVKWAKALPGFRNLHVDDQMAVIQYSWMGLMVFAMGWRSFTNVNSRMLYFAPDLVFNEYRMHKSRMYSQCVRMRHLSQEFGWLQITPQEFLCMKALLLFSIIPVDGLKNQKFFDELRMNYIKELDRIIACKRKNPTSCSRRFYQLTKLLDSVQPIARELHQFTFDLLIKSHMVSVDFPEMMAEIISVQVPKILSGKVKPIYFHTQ
Procedure, shortened: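 AR-bla HEK293 reporter cells; 4 h settle at 37C/5% CO2; compound + R1881 agonist, 16 h at 37C; LiveBLAzer B/G FRET substrate 2 h RT; fluorescence intensity read. qHTS format.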

[16] = target: Androgen receptor (Homo sapiens) (UniProt P10275); assay: qHTS assay to identify small molecule agonists of the androgen receptor (AR) signaling pathway (AID 743036; active means well fitted activation curve with a large enough effect in the signal ratio in the repeat runs, with a control signal flat, not every such curve was filed as active; inconclusive means weak or mixed curves, or effect the other way; inactive means no such curve, though single readings can be large or run the other way; the % refers to the signal ratio)
Procedure, shortened: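 HEK293 cells stably carrying a UAS-driven beta-lactamase reporter (GeneBLAzer AR-UAS-bla-GripTite) were plated at 2,000 cells/well, rested 4 h at 37C, then exposed to compounds in DMSO for 16 h. LiveBLAzer B/G FRET substrate was added for 2 h at room temperature; fluorescence read.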

[17] = target: Androgen receptor (Homo sapiens) (UniProt P10275); assay: qHTS assay to identify small molecule agonists of the androgen receptor (AR) signaling pathway using the MDA cell line (AID 743040; further: nearly all actives have a fitted effect of over 20% in size)
Procedure, shortened: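 Cell-based luciferase reporter: MDA-kb2, MMTV promoter (AR + GR response elements). 16 h compound exposure at 37C; ONE-Glo, 30 min RT, luminescence.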

[18] = target: Androgen receptor (Homo sapiens) (UniProt P10275); assay: qHTS assay to identify small molecule antagonists of the androgen receptor (AR) signaling pathway using the MDA cell line (AID 743042; further: nearly all actives have a fitted effect of over 55% in size; further: potency means the concentration at half of the fitted maximal effect)
Procedure, shortened: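 MDA-kb2 cells (human breast carcinoma, stably carrying an MMTV-luciferase reporter responsive to AR and GR) were plated at 3,000 cells/well and preincubated 5 hr at 37C, then given compound plus R1881 agonist for 16 h. ONE-Glo luminescence was read.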

[19] = qHTS assay to identify small molecule antagonists of the estrogen receptor alpha (ER-alpha) signaling pathway using the BG1 cell line (AID 743080; calls by dose curve;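 further: BG1 cells stimulated with 17beta-estradiol alongside compound; nearly all actives have a fitted effect of over 25% in size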; further: potency means the concentration at half of the fitted maximal effect)
Procedure, shortened: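 Readout is ONE-Glo luminescence, taken 30 min at room temperature after reagent addition, preceded by a CellTiter-Fluor viability read; BG1-Luc-4E2 cells had received compound and 17beta-estradiol for 21.5 h at 37 C.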

Compound | Potency [1] | Potency [2] | Potency [3] | Potency [4] | Potency [5] | Potency [6] | Potency [7] | Potency (Aromatase (Homo sapiens)) | Potency [8] | Potency [9] | Potency [10] | Potency [11] | Potency [12] | Potency [13] | Potency [14] | Potency [15] | Potency [16] | outcome [17] | Potency [18] | Potency [19]
NC(N)=NC(=O)Cc1c(Cl)cccc1Cl | inactive | inactive | inactive | inactive | inactive | inactive | inactive | inactive |  |  |  |  |  |  |  |  |  |  |  | 
CC(C)CCOC(=O)c1ccc(N(C)C)cc1 | inactive |  |  | inactive |  | inactive | inactive | inactive | inactive | inactive | inactive | inactive | 11.9 µM (active) | inactive |  |  |  |  |  | 
O=C(O)c1cn(-c2ccc(F)cc2)c2cc(N3CCNCC3)c(F)cc2c1=O | inactive | inactive |  | inactive | inactive | inactive | inactive | inactive | inactive | inactive |  |  |  | inactive |  |  |  |  |  | 
Cc1ccc(-c2cc(C(F)(F)F)nn2-c2ccc(S(N)(=O)=O)cc2)cc1 |  | 21.1 µM (active) and 54.3 µM (active) and 24.3 µM (active) | 29.8 µM (active) and 54.3 µM (active) and 24.3 µM (active) | 34.5 µM (active) and 43.6 µM (active) | inactive | inactive | inactive and 43.5 µM (active) | 29.8 µM (active) and 30.5 µM (active) | 26.6 µM (active) and 48.4 µM (active) | 23.7 µM (active) and 30.5 µM (active) and 54.5 µM (active) | inactive and 54.9 µM [inconclusive] (active) | 23.9 µM [activator] (active) and inactive | 7.5 µM (active) | inactive | 23.7 µM (active) and 27.3 µM (active) | 23.9 µM (active) | inactive | inactive | inactive and 60.9 µM (active) and 68.6 µM (active) | inactive
Nc1nc(=S)c2[nH]cnc2[nH]1 |  | 1.88 µM (active) and 1.33 µM (active) and 686 nM (active) | 1.33 µM (active) [middle of 4 runs] | 26.8 µM (active) and 1.95 µM (active) | inactive | inactive |  | inactive | inactive | inactive |  | 19 µM [activator] (active) and inactive | 21.1 µM (active) and inactive | inactive |  | 16.9 µM (active) and 10.7 µM (active) and 6.92 µM (active) | inactive | inactive | inactive | inactive and 750 nM (active)
CC1=CC(=O)c2ccccc2C1=O |  |  | 26.6 µM (active) and 15.4 µM (active) | inactive and 21.9 µM (active) |  | inactive | inactive | inactive and 19.3 µM (active) | 13.7 µM (active) | 21.1 µM (active) and 13.7 µM (active) |  |  |  | inactive | 21.1 µM (active) and 13.7 µM (active) | inactive |  | inactive | inactive and 30.6 µM (active) | 29.8 µM (active)
O=C(O[C@@H]1Cc2c(O)cc(O)cc2O[C@@H]1c1cc(O)c(O)c(O)c1)c1cc(O)c(O)c(O)c1 | inactive |  |  | inactive | inactive | inactive | inactive | inactive | 48.7 µM (active) and 52.5 µM (active) | 27.4 µM (active) and 26.3 µM (active) | inactive | inactive | inactive | inactive |  |  |  |  |  | inactive
O=C1NCC2(CCN(CCc3ccccc3)CC2)O1 |  |  |  | inactive | inactive | inactive | inactive | inactive | inactive | inactive | inactive | inactive | 29.8 µM (active) | inactive |  |  |  |  |  | inactive
CN(C)c1ccc2nc3ccc(=[N+](C)C)cc-3sc2c1 |  | 750 nM (active) and 587 nM (active) and 686 nM (active) | 422 nM (active) and 262 nM (active) and 386 nM (active) | 1.87 µM (active) and 3.09 µM (active) | 5.96 µM (active) and 11.7 µM (active) and 17.2 µM (active) | inactive | inactive |  | 15 µM (active) and 26.2 µM (active) and 54.5 µM (active) |  | inactive |  |  | 18.8 µM (active) and 23.4 µM (active) and 54.5 µM (active) | 473 nM (active) and 2.34 µM (active) and 686 nM (active) |  |  |  |  | 
CCN(CC)CCOc1ccc(/C(=C(\Cl)c2ccccc2)c2ccccc2)cc1 |  | 422 nM (active) and 24.8 nM (active) | 1.68 µM (active) and 44.2 nM (active) | 15.8 µM (active) | inactive | inactive | 39.7 µM (active) | 3.35 µM (active) and 1.4 µM (active) | 7.5 µM (active) and 7.86 µM (active) | 6.68 µM (active) and 7.86 µM (active) |  |  |  | inactive | 1.19 µM (active) and 140 nM (active) |  |  |  | inactive | 
O=C(Nc1ccccc1SSc1ccccc1NC(=O)c1ccccc1)c1ccccc1 |  |  | 2.45 µM (active) and 1.72 µM (active) | 11 µM (active) and 19.5 µM (active) |  | inactive |  | 13.8 µM (active) and 27.3 µM (active) | 68.6 µM (active) | 21.8 µM (active) and 48.6 µM (active) | inactive |  | 27.4 µM (active) and 54.5 µM (active) | inactive | 2.45 µM (active) and 1.37 µM (active) |  |  |  |  | 
O=C(O)CCc1ccccc1 |  |  | inactive | inactive | inactive | inactive | inactive |  | inactive | inactive |  |  |  | inactive | inactive |  |  |  |  | 
CC(C)(C)c1ccc(O)c(C(C)(C)C)c1 |  | 27.2 µM (active) and 24.3 µM (active) | 30.5 µM (active) and 27.3 µM (active) |  | inactive |  | 34.5 µM (active) and inactive | 54.3 µM (active) and 54.5 µM (active) | 27.2 µM (active) and 30.6 µM (active) | 30.5 µM (active) and 24.3 µM (active) | inactive |  |  | inactive | 27.3 µM (active) |  |  |  |  | 48.6 µM (active)
